From PubChem BioAssay AID624094 (National Center for Advancing Translational Sciences (NCATS), 2012) come the findings set out here.

Inconclusive results are not listed. The source made the active and inactive calls. The call rests on the fitted dose curve; in most records, active means well fitted inhibition curve with a large enough effect; inconclusive means small, poorly fitted or top-dose-only effect; inactive means flat fitted curve, though single readings scatter.

Chain of Dual specificity protein kinase CLK4 (Homo sapiens) (Q9HAZ1 whole entry, looked up): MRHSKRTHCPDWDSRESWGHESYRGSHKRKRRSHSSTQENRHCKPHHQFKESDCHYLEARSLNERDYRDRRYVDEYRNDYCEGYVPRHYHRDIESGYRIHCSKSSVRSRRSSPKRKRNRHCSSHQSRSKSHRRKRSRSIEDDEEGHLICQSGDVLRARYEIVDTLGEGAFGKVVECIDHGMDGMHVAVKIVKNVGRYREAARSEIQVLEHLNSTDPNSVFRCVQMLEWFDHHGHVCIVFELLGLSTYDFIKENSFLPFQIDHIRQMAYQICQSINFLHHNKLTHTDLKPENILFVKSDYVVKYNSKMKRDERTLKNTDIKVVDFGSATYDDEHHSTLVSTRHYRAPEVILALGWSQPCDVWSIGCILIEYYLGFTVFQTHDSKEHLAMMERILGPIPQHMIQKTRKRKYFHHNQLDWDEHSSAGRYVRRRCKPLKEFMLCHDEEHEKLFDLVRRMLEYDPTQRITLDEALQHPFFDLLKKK

The assay deals with Dual specificity protein kinase CLK4 (Homo sapiens) (UniProt Q9HAZ1). Put plainly: Confirmation Assay for Inhibitors of Clk4 (Kinase-Glo Assay): KU probe. To be noted: recombinant Clk4, Kinase-Glo ATP luminescence; series mostly up to 76.9 µM. As for the experimental part:
NIH Molecular Libraries Probe Production Centers Network [MLPCN] NIH Chemical Genomics Center [NCGC] MLPCN Grant: 1R03MH084827-01 Assay Submitter (PI): Tom Misteli NCGC Assay Overview: Clk4 (Invitrogen, cat# PV3839) was assayed using ATP and the RS repeat peptide (AnaSpec cat # 61722) as substrates. Following the Clk4 reaction, the remaining ATP levels were detected using Promega Kinase-Glo technology wherein the remaining ATP from the kinase reaction is detected using Ultra-Glo luciferase and D-luciferin which generates a bioluminescence signal from the ATP.
NCGC Assay Protocol Summary: Two uL/well of substrate-buffer solution (100 uM RS peptide, 1 uM ATP, 25 mM Tris pH7.5, 10 mM MgCl2, 0.5 mM EGTA, 2.5 mM DTT, 0.01% Triton X-100 final concentration) was dispensed into 1536-well, assay plates (Greiner, solid white medium-binding plates) with Aurora Discovery BioRAPTR Flying Reagent Dispenser (FRD; Beckton-Dickenson). Using a Kalypsys pin tool equipped with a 1536-pin tool, 23 nL of compound solution was transferred to the assay plate. One uL/ well Clk4-buffer solution (25 nM Clk4, 25 mM Tris pH 7.5, 10 mM MgCl2, 0.5 mM EGTA, 2.5 mM DTT, 0.01% Triton X-100, final concentrations) was then added using the FRD yielding a total kinase reaction volume of 3 uL/ well. After 4.5 hours of room temperature incubation, 3 uL Kinase-Glo reagent was added for a final assay volume of 6 uL/ well. Luminescence was detected with the ViewLux plate reader (Perkin Elmer, Waltham, MA) after 5 min incubation using a 5 second exposure time and 2x binning.
(In Kinase-Glo more light means more ATP remaining.)
Turning to `Cc1ccc(CNc2ccnc(-c3ccc(N(C)C)cc3)n2)cc1`, the Potency result is “inactive”. Next, `O=C(O)c1ccc(-c2ccc3ncnc(NCc4nccs4)c3c2)o1`: 923 nM (active). Next, `Cc1ccc(CNc2ccnc(-c3cccc(C#N)c3)n2)cc1`: 23200 nM (active); `CN(C)c1ccc(-c2nccc(NCc3ccccc3)n2)cc1`: “inactive”; `Fc1cc(CNc2ccnc(-c3ccc4c(c3)OCO4)n2)ccc1Cl`: 13000 nM (active).

As to `COc1cccc(-c2nccc(NCc3ccc(Cl)cc3)n2)c1`, the Potency is 13000 nM (active). Next, `O=C(O)c1ccc(-c2ccc3ncnc(N4CCOCC4)c3c2)o1`: 582 nM (active); `CCNC(=O)c1ccc(-c2ccc3ncnc(NCC4CCCO4)c3c2)o1` (stereo not given): 328 nM (active); `FC(F)(F)c1cccc(Nc2nccc(-c3ccc4c(c3)OCO4)n2)c1`: 65.4 nM (active). Next, `COc1ccc(-c2ccnc(NCc3ccc(Cl)cc3)n2)cc1`: 184 nM (active). Next, `COc1ccc(-c2ccnc(NCc3ccc(Cl)c(Cl)c3)n2)cc1OC`: 26000 nM (active); `CN(C)c1ccc(-c2ncccn2)cc1`: “inactive”.

`c1cncc(CNc2ccnc(-c3ccc4[nH]ncc4c3)n2)c1`: the Potency is 146 nM (active). As for `c1cncc(CNc2ccnc(-c3ccc4ccccc4c3)n2)c1`, the Potency is 14600 nM (active). Next, `CN(C)c1ccc(-c2nccc(NCc3ccc(Cl)cc3)n2)cc1`: “inactive”; `CC(=O)c1ccc(-c2ccc3ncnc(NCc4ccc(C)o4)c3c2)o1`: 130 nM (active); `Cc1noc(C)c1-c1nccc(NCc2ccc(Cl)cc2)n1`: “inactive”. Next, `Nc1ncnc2c1c(I)cn2C1OC(CO)C(O)C1O` (stereo not given): 11.6 nM (active).

As for `O=[N+]([O-])c1cc(Nc2nccc(-c3ccc4c(c3)OCO4)n2)cc(C(F)(F)F)c1`, the Potency was 104 nM (active). Next, `Cc1csc(CNc2ncnc3ccc(-c4ccc(CO)o4)cc23)n1`: 923 nM (active); `Clc1ccc(CNc2ncncc2-c2ccc3c(c2)OCO3)cc1`: 5820 nM (active). The figure for `CN(CC1CCCCO1)c1ncnc2ccc(-c3ccc4c(c3)OCO4)cc12` (stereo not given) is 46.3 nM (active); for `Clc1ccc(CNc2nccc(-c3ccc4[nH]ncc4c3)n2)cc1Cl` it is 26 nM (active).

For the compound `COc1ccc(CNc2ccnc(-c3c(C)noc3C)n2)cc1`, the Potency result is “inactive”. As to `Clc1cc(Cl)cc(CNc2ccnc(-c3ccc4c(c3)OCO4)n2)c1`, the Potency was 4120 nM (active). The figure for `c1nc(NCC2CCCCC2)c2cc(-c3ccc4c(c3)OCO4)ccc2n1` is 65.4 nM (active).

Regarding `Fc1cc(CNc2ccnc(-c3ccc4c(c3)OCO4)n2)cc(F)c1F`, the Potency was 23200 nM (active).

On to `Brc1cc(Br)cc(CNc2nccc(-c3ccc4c(c3)OCO4)n2)c1`, for which the Potency is 36.8 nM (active). `CCCN(C)c1ncnc2ccc(-c3ccc4c(c3)OCO4)cc12`: the Potency is 58.2 nM (active).

`Cc1c(-c2ccnc(NCc3ccc(Cl)cc3)n2)sc(=O)n1C`: the Potency was 58.2 nM (active). Next, `Brc1cncc(CNc2ccnc(-c3ccc4c(c3)OCO4)n2)c1`: 8230 nM (active); `c1cncc(CNc2nccc(-c3ccc4c(c3)OCO4)n2)c1`: 23.2 nM (active).

For `Fc1ccc(CNc2ccnc(-c3ccc4c(c3)OCO4)n2)cc1Br`, the Potency was 13000 nM (active). Next, `Clc1cc(CNc2ccnc(-c3ccc4c(c3)OCO4)n2)ccn1`: 3680 nM (active).

On to `COc1ccc(CNc2ccnc(-c3ccc(N(C)C)cc3)n2)cc1`, for which the Potency result is “inactive”. The figure for `Clc1ccc(CNc2ccnc(-c3cccnc3)n2)cc1Cl` is 13000 nM (active); for `c1cncc(CNc2nccc(-c3ccc4cn[nH]c4c3)n2)c1` it is 41.2 nM (active). Next, `COc1cccc(-c2nccc(NCc3ccc(C)cc3)n2)c1`: 23200 nM (active). As to `Fc1ccc(CNc2ccnc(-c3ccc4c(c3)OCO4)n2)cc1Cl`, the Potency was 5190 nM (active).

For the compound `FC(F)(F)c1cc(Br)cc(Nc2nccc(-c3ccc4c(c3)OCO4)n2)c1`, the Potency was 130 nM (active).
